Only some compounds are listed: those with a hit (about 6.5% of all), similar ones and a draw of the others.
Vaccinia Venus: inhibitors of vaccinia virus (Venus reporter); Potency, µM (top dose mostly 36.5 µM), for the others: at the top dose activity change, negative = inhibition, actives largely listed as inhibitors; Vaccinia virus Venus reporter expression, fluorescence; AID 720580; actives 0.46% (n = 330,000); calls by dose curve; tested in A549 cells; note: potency is the fitted concentration of half-maximal effect; nearly all actives have a fitted effect of over 30% in size
Marburg entry inh: Marburg virus entry inhibition; Marburg virus pseudotyped entry inhibition, cell reporter; Potency, µM (titrated, usually from 37.8 µM), without a hit: at the top dose activity change, negative = inhibition, hits mostly inhibitors; actives 1.8% (n = 300,000); AID 540276; calls by dose curve; tested in HEK293 cells; note: potency is the fitted concentration of half-maximal effect
HCMV antiviral: blocks human cytomegalovirus replication; HFF cells, HCMV-luciferase reporter, 72 h; active compounds read low; activity change, negative = inhibition, % at 57.5 µM; actives 4.5% (n = 410,000); AID 1259415; in the data active = activity change below about -60%; inconclusive = no clear call, values can overlap the other calls; inactive = above about -39%
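Screen run at 2 compound doses on HFFs infected with reporter HCMV, MOI 1 PFU/cell. Luciferase activity from cell lysates at 72 h post infection gave inhibition relative to buffer-only and Salinomycin wells.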
Lassa entry inh: inhibitors of Lassa virus binding or cell entry. Lassa virus pseudotype entry inhibition, cell reporter. Potency, µM (highest dose often 37.9 µM), inactives show at the top dose activity change, negative = inhibition, hits mostly inhibitors. actives 1.2% (n = 300,000). AID 540256; calls by dose curve; tested in HEK293 cells; note: potency is the fitted concentration of half-maximal effect; nearly all actives have a fitted effect of over 50% in size
Vaccinia mCherry: vaccinia inhibition (mCherry reporter); actives 0.63% (n = 310,000); AID 720579; Potency, µM (series often up to 36.5 µM), for the others: at the top dose activity change, negative = inhibition, most hits filed as inhibitors; Vaccinia virus mCherry reporter infection, fluorescence; calls by dose curve; tested in A549 cells; note: potency is the fitted concentration of half-maximal effect; nearly all actives have a fitted effect of over 35% in size
FMDV inh: antivirals against foot and mouth disease virus; Potency, µM (titrated, usually from 57.9 µM), for inactives: top-dose activity change, negative = inhibition, most hits filed as inhibitors; actives 1.2% (n = 410,000); FMDV antiviral cell-based qHTS; calls by dose curve; tested in HEK293T cells; note: read-out not given here; potency is the fitted concentration of half-maximal effect; nearly all actives have a fitted effect of over 45% in size
An asterisk follows results filed as active; i = inactive; ? = inconclusive; / = no result shown; + = active, no number; [ ] = another dose, or the depositor's remark. % is set by controls: 0 for no effect and ±100 for the full control effect.

SMILES	Vaccinia Venus	Marburg entry inh	HCMV antiviral	Lassa entry inh	Vaccinia mCherry	FMDV inh
CSc1ccccc1NC(=S)NC1CCCC1	/	/	-13	/	/	30%
O=C(NC(=S)Nc1cccc(NC(=S)NC(=O)c2ccco2)n1)c1ccco1	-13%	9%[46.1 µM]	-116*	10%	-14%	51%
O=C1/C(=C/c2cccnc2)SC(=S)N1C1CCS(=O)(=O)C1 (centres undefined)	2%	?	?	?	-10%	14µM*
Clc1ccc(Nc2nc(-c3ccccc3)c3cc(Cl)ccc3n2)cc1	-16%	/	-61*	4%[46.1 µM]	0%	-19%
COc1ccc(NC(=O)Nc2nnc(-c3cccs3)s2)cc1	-2%	2%	37	/	i	37%
Cc1ccc(C(=O)N2CCN(c3ccccc3)CC2)cc1S(=O)(=O)N1CCCC1	-29%	?	?	?	?	?
CC(C)c1cc(NCC2CCCO2)n2c(nc3ccccc32)c1C#N (centres undefined)	/	?	-60*	?	/	?
Cc1ccc(NC(=O)C2(c3ccccc3)CC2(Cl)Cl)cc1C (centres undefined)	-10%	-17%	109	-5%	i	4%
CC1CCN(C(=O)Cn2cc(SCC(=O)NCc3ccc(F)cc3)c3ccccc32)CC1	-6%	/	?	1%[46.1 µM]	6%	-7%
COc1ccc(C2=NN(C(=O)CCC(=O)O)C(c3ccc(OC)c(OC)c3)C2)cc1 (centres undefined)	-8%	6%	-102*	17%	-5%	-12%
CON(C)C(=O)CCN(C(=O)OC(C)(C)C)c1ccccc1	-5%	/	-37	/	i	0%
Cc1ccc(S(=O)(=O)N2CCOCC2)cc1C(=O)Nc1nc(-c2ccccn2)cs1	?	?	-87*	-29%	?	?
COc1ccccc1-c1cc2c(Nc3ccc(N4CCN(C)CC4)cc3)nccc2[nH]1	/	/	19	/	/	/
CCNc1ccccc(C(=O)/C=C/c2ccc3c(c2)OCO3)c1=O	0%	-1%	-2	-17%	/	?
O=c1ccn([C@@H]2O[C@H](COS(=O)(=O)O)[C@@H](O)[C@H]2O)c(=O)[nH]1	-15%	/	-62*	/	i	0%
CCOC(=O)Cc1csc(NC(=S)NC(=O)c2cc(OC)c(OC)c(OC)c2)n1	/	/	26	/	/	?
O=C(NCCNc1cc(Cl)ccc1[N+](=O)[O-])c1ccco1	-14%	8%	-75*	?	-16%	25%
COc1cccc(CNC(=O)CCc2c(C)c3cc4c(C)coc4cc3oc2=O)c1	-4%	-24%[46.1 µM]	-8	-20%[46.1 µM]	-9%	5%
CO[C@H]1C=CO[C@@]2(C)Oc3c(C)c(O)c4c(O)c(c(C=NN5CCN(C)CC5)c(O)c4c3C2=O)NC(=O)C(C)=CC=C[C@H](C)[C@H](O)[C@@H](C)[C@@H](O)[C@@H](C)[C@H](OC(C)=O)[C@H]1C	/	/	/	/	/	-11%[16.9 µM]
COc1ccc(C(=O)c2c(N)c(-c3nc(-c4ccc(OC)cc4)cs3)c3ccccn23)cc1	1%	-10%[46.1 µM]	24	3%[46.1 µM]	-12%	-12%
Cc1ccc(C(NC(=O)CN2C(=O)NC3(CCCC3)C2=O)c2ccccc2)cc1 (centres undefined)	/	/	-14	/	/	-15%
NS(=O)(=O)c1ccc(NS(=O)(=O)c2ccc(NC(=S)Nc3ccccc3)cc2)cc1	-4%	16%[46.1 µM]	-22	-2%	i	13%
Cc1cc(C)c2c(CCl)cc(=O)oc2c1	?	?	-95*	?	-20%	28µM*
COc1cc(OC)cc(C(=O)N[C@H](C(=O)OCC(=O)Nc2ccc(C)cc2C)C(C)C)c1	-8%	2%	-90*	-15%	-20%	-8%
Cc1nn(C)c(Oc2ccccc2)c1CCNC(=O)CC(C)C	-11%	-18%[46.1 µM]	-2	-9%	i	-13%
SMILES	Vaccinia Venus	Marburg entry inh	HCMV antiviral	Lassa entry inh	Vaccinia mCherry	FMDV inh
O=c1cc(-c2ccc(O)cc2)oc2c1ccc1ccccc12	/	/	-13	/	/	-19%
CC1(C)CC(=O)C2=C(C1)NC1=C(C(=O)c3ccccc31)C2c1ccc(Cl)cc1 (centres undefined)	?	?	-100*	?	?	0%
COc1cc(C2c3c(oc4ccccc4c3=O)C(=O)N2c2nnc(C(C)C)s2)cc(OC)c1OC (centres undefined)	-3%	?	8	-7%[46.1 µM]	-7%	-2%
CCc1nnc(NC(=O)C2CC(=O)N(CCc3ccccc3)C2)s1 (centres undefined)	/	-4%	114	11%	/	13%
Cc1ccc(-c2csc(NC(=O)c3c(C)noc3C)n2)cc1	/	/	14	/	/	0%
CCOc1cc2c(cc1OCC)-n1cccc1C(c1ccc(F)cc1)NC2 (centres undefined)	/	/	-16	/	/	?
COc1ccc(OCCCCn2c(C3CC(=O)N(c4cccc(Cl)c4)C3)nc3ccccc32)cc1 (centres undefined)	-23%	-28%[46.1 µM]	-7	?	-17%	?
CCOC(=O)Cc1csc(NC(=O)CC(C)(C)C)n1	-3%	?	121	7.1µM*	-10%	23%
C[C@H](NC(=O)c1nc[nH]c1C(=O)NCCCCCNC(=O)OC(C)(C)C)c1ccccc1	?	/	-36	/	?	40µM*
O=C(c1ccc(NS(=O)(=O)c2cccc(F)c2)cc1)N1CCCC1	-15%	-18%	-12	16%	i	12%
C[C@@H]1CC2CCCC2[C@]2(O1)C(=O)Nc1ccccc12 (some centres undefined)	/	-4%[14.2 µM]	/	/	/	/
COCCn1c(C)cc(C(=O)COC(=O)CNC(=O)c2ccccc2)c1C	-11%	-7%[46.1 µM]	-35	-18%	i	25µM*
Cn1c(-c2ccccc2)c(C(=O)CCl)c2ccccc21	-22%	?	-101*	-27%	-27%	10µM*
CC1CC(C)(C)Nc2ccc(N=O)cc21 (centres undefined)	0%	/	-60*	/	?	?
N#Cc1c(NCCN)nc(NCc2ccccc2)c2c1CCN(Cc1ccccc1)C2	-21%	?	/	7%	-8%	-17%
Cc1ccc(N2CCn3c2nc2c3c(=O)n(CCc3ccccc3)c(=O)n2C)cc1C	-2%	/	-19	-19%[46.1 µM]	-6%	-5%
CCOc1ccc(Nc2cc(C)nc(-n3nc(C)cc3C)n2)cc1	16µM*	0.25µM*	-84*	?	?	20µM*
C/C(=N/Nc1ccnc2cc(Cl)ccc12)c1ccc(N)cc1	?	/	-32	/	8.9µM*	29%
COc1ccc(NC(=O)c2cc3c(-c4ccc(OC)c(OC)c4)nn(C)c3s2)cc1OC	/	13µM*	-97*	13µM*	/	-25%

Source: PubChem BioAssay (National Center for Advancing Translational Sciences (NCATS))
